From PubChem BioAssay AID504444 (National Center for Advancing Translational Sciences (NCATS), 2011)
The whole screen tested about 360,000 compounds, of which about 7,500 (2.1%) were called active. Where a call stands in place of a potency, no number is given. About 20% were inconclusive and are not listed. The call rests on the fitted dose curve; in most records, active means well fitted inhibition curve with a large enough effect; inconclusive means small, poorly fitted or top-dose-only effect, or effect the other way; inactive means flat fitted curve, though single readings scatter. Only a selection was taken, and actives are over-represented in it overall.

Assay: Nrf2 qHTS screen for inhibitors; further: nearly all actives have a fitted effect of over 60% in size
Conditions: A549 ARE-Fluc reporter, luciferase luminescence, 18-24 h; series mostly up to 46 µM
Outline: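 Reporter: ARE-Fluc in A549. Exposure: 18-24 h, 37 °C, 5% CO2, 5% FBS OPTI-MEM. Readouts: fluorescent cytotoxicity (CellTiter-Fluor), then luminescent Nrf2 signal after BugLite.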
Potency means the concentration at half of the fitted maximal effect.

Row | SMILES | Potency
1 | COc1cccc(CNC(=O)CN2C(=O)NC(Cc3ccccc3)(c3ccccc3)C2=O)c1 (configuration not stated) | inactive
2 | O=C(Nc1ccc(Cl)cc1)c1cccc(OC(=S)N2CCOCC2)c1 | 23.1 µM (active)
3 | Cc1cccc(-c2nc(SCc3ccc(Br)cc3)n3[nH]c(=O)cc3n2)c1 | inactive
4 | CCc1ccc(Oc2coc3cc(OC(=O)c4cc5ccccc5oc4=O)ccc3c2=O)cc1 | 4.61 µM (active)
5 | Cc1cc(C(=O)NC2CCCc3c2cnn3-c2cccc(C)c2C)c(C)o1 (configuration not stated) | 3.66 µM (active)
6 | Cc1ccc(Oc2nc(-c3ccccn3)nc3ccccc23)cc1 | inactive
7 | COc1ccc(-c2csc(NC(=O)c3ccc(N4C(=O)CCC4=O)cc3)n2)cc1OC | inactive
8 | CC1=C(C(=O)NC2CC(C)(C)Cc3c2cnn3-c2ccc(C)cc2)OCCO1 (configuration not stated) | inactive
9 | COc1ccccc1CNC(=O)CCCCn1c(=O)c2ccccc2n(CC(=O)Nc2cc(Cl)ccc2C)c1=O | inactive
10 | COc1ccc(CCC(=O)c2ccc(OC)cc2)cc1 | inactive
11 | CCc1nn(CCCN2CCN(c3cccc(Cl)c3)CC2)c(=O)n1CCOc1ccccc1 | 16.4 µM (active)
12 | O=C1N[C@H](Cc2c[nH]c3ccccc23)COC(=O)[C@H](Cc2ccc(F)cc2)C/C=C\C[C@H]1CC(=O)N(CCO)Cc1ccccc1 | inactive
13 | CC(=O)N1c2ccc(S(=O)(=O)N3CCC(C(=O)N4CCN(c5ccccc5)CC4)CC3)cc2CC1C (configuration not stated) | inactive
14 | CCCCN(C(=O)c1cccc(N2C(=O)c3ccccc3C2=O)c1)c1c(N)n(CCCC)c(=O)[nH]c1=O | inactive
15 | COc1ccc(-c2ccc3c(c2)C2CC3CCN2CCC#N)cc1 (configuration not stated) | inactive
16 | COC(=O)CN(C(=S)Nc1ccc(Cl)cc1)C1CC(=O)N(c2ccc(OC)cc2)C1=O (configuration not stated) | inactive
17 | O=C(NCCCN1CCOCC1)c1ccc(N2CCCC2)c([N+](=O)[O-])c1 | inactive
18 | CCOc1ccccc1NC(=O)Cn1nnc(C(=O)Nc2ccc(C)c(C)c2)c1N | inactive
19 | Cc1ccc(C)n1-c1nnc(N2CCC(C(=O)NCc3ccccc3Cl)CC2)s1 | inactive
20 | CN(C(=O)c1cccc(NC(=O)C2CCN(C(=O)OC(C)(C)C)CC2)c1)C1CCC1 | inactive
21 | C=CC[n+]1c(-c2ccc(C)cc2)csc1NNC(=O)Nc1ccccc1 | 18.4 µM (active)

Row | SMILES | Potency
22 | CCCN(CC(=O)Nc1ccccc1C)C(=O)c1ccc2[nH]c3c(c2c1)CC(C)CC3 (configuration not stated) | 20.6 µM (active)
23 | Cc1c(Cl)cccc1NC(=O)CCS(=O)(=O)c1ccc2c(c1)oc(=O)n2C | inactive
24 | N/C(=N\OC(=O)Nc1ccc(Cl)c(Cl)c1)c1ncc(C(F)(F)F)cc1Cl | inactive
25 | CCOC(=O)c1cnc(SCc2nc(N)nc(Nc3ccc(OC)cc3)n2)nc1N | inactive
26 | CCCN(CC(=O)Nc1ccccc1C)C(=O)c1ccc(OCC(=O)N2CCOCC2)c(OCC)c1 | inactive
27 | O=C(Nc1cccc(NC(=O)c2cccc(F)c2)c1)c1ccccc1 | inactive
28 | O=C(O)c1ccccc1C(=O)Nc1nc(-c2ccccc2)cs1 | inactive
29 | Cc1ccc(SCC(=O)Nc2ccc3oc(-c4ccccc4C)nc3c2)cc1 | inactive
30 | Cc1nc2ccn(Cc3cccnc3)c(=O)c2cc1C(=O)N1CCN(c2ccccc2F)CC1 | inactive
31 | CN(CC(=O)Nc1ccc(Cl)cc1)CC(=O)Nc1cccc2ccccc12 | inactive
32 | Cc1nn(-c2ccc(N3CCCCC3)nn2)c(C)c1CCC(=O)NCc1ccc(F)cc1 | inactive
33 | O=C(Nc1c(C(=O)N2CCN(c3ccc(F)cc3)CC2)oc2ccccc12)c1ccco1 | inactive
34 | COc1ccccc1N(CCOc1ccccc1)S(=O)(=O)c1ccccc1 | inactive
35 | O=C(Nc1ccc(S(=O)(=O)NCC2CCCO2)cc1)c1ccc(F)cc1 (configuration not stated) | 11.6 µM (active)
36 | CC1CC(C)CN(CC(=O)N2c3ccccc3CCc3ccccc32)C1 (configuration not stated) | inactive
37 | COc1cc(/C=N/NC(=O)c2ccoc2C)ccc1OCCN1CCCCC1 | inactive
38 | O=C1OC(Oc2ccc(Br)cc2)(c2ccccc2)c2ccccc21 (configuration not stated) | inactive
39 | COc1cc(OC)cc(C(=O)Nc2ccc(S(=O)(=O)Nc3cc(C)on3)cc2)c1 | inactive
40 | CCOC(=O)c1cnc(SCC(=O)NCc2ccco2)nc1N | inactive
41 | CC(=O)NCC(=O)NC1CCCc2c1cnn2-c1ccccc1F (configuration not stated) | inactive
42 | COC(=O)[C@]1(Cc2ccccc2)N[C@H](CN(C)S(=O)(=O)c2ccc(F)cc2)[C@@H]2C(=O)N(Cc3ccccc3)C(=O)[C@@H]21 | inactive

Row | SMILES | Potency
43 | CCOc1ccc(C2C(C(=O)Nc3ccc(Cl)cc3)=C(C)Nc3nc(C(F)(F)F)nn32)cc1 (configuration not stated) | inactive
44 | CSCCC(NC(=O)c1ccccc1)C(=O)N1CCN(Cc2ccc(Cl)cc2)CC1 (configuration not stated) | inactive
45 | COc1ccc(N2CCN(C(=O)CSCc3nc(-c4ccccc4Cl)oc3C)CC2)cc1 | 1.84 µM (active)
46 | CC1Cc2nc(SCC(=O)Nc3ccccc3F)n(C)c(=O)c2S1 (configuration not stated) | inactive
47 | O=C(CC(=O)c1cccnc1)c1ccccc1 | inactive
48 | COC(=O)c1c(NC(=O)C2CC(C)=C(C)CC2C(=O)O)sc2c1CCCCC2 (configuration not stated) | inactive
49 | CCCc1nc2sc3c(c2c(=O)n1NC(=O)CCCl)CCCC3 | 11.6 µM (active)
50 | COc1cccc(/C=N/NC(=O)c2[nH]nc3c2CCc2ccccc2-3)c1O | inactive
51 | Cc1ccc(CNC(=O)CSc2c3c(nc4cc(Cl)ccc24)CCCC3)cc1 | inactive
52 | Cc1ccc(-c2noc(CSc3nnc(-c4ccc(Cl)cc4)n3C)n2)cc1 | inactive
53 | CC(=O)N1CCCc2cc(S(=O)(=O)CCC(=O)N3CCN(c4ccccc4)CC3)ccc21 | inactive
54 | O=C(N/N=C/c1ccoc1)c1ccc(Cl)cc1Cl | inactive
55 | CCn1cc(C(=O)N2CCN(c3cc(C)ccc3C)CC2)c(=O)c2cc(S(=O)(=O)N(C)C3CCCCC3)ccc21 | 23.1 µM (active)
56 | O=[N+]([O-])c1cc(Br)c(O)c(/C=N/Nc2nc3ccccc3s2)c1 | inactive
57 | CC(=O)OCC(=O)C1(O)CCC2C3CC(C)C4=CC(=O)CCC4(C)C3C(O)CC21C (configuration not stated) | 0.082 µM (active)
58 | Cc1nnc(SCC(=O)N2CCN(c3ccccc3)CC2)n1-c1ccccc1 | inactive
59 | COc1cccc(C(=O)Nc2ccc3oc(-c4ccc5ccccc5c4)nc3c2)c1 | inactive
60 | Cc1ccc(S(=O)(=O)N2CCN(C(=O)c3cccs3)CC2)cc1 | inactive
61 | CC(C)OC(=O)CN1CCN(c2ccc(Cl)cc2)CC1 | 16.4 µM (active)
62 | COc1cccc(CNS(=O)(=O)c2ccc3c(c2)CC(C)N3C(=O)C2CCC2)c1 (configuration not stated) | 11.6 µM (active)
